In PMC7862700, “An all-to-all approach to the identification of sequence-specific readers for epigenetic DNA modifications on cytosine”:

Legend:
Assay in all cases: DAPPL (digital affinity profiling via proximity ligation, sequencing); 10 mM Tris-HCl pH 7.5, 50 mM NaCl, 1 mM DTT, 4% glycerol, room temperature, 30 min; GST-TFs on glutathione beads, 16-mer random dsDNA library, 0.1% formaldehyde crosslink after washing; high values mean tight binding
FEV = target: T1, FEV (Homo sapiens, UniProt Q99581 1-238); details: protein: recombinant; tags: N-terminal GST; dsDNA, one strand shown
T1 sequence: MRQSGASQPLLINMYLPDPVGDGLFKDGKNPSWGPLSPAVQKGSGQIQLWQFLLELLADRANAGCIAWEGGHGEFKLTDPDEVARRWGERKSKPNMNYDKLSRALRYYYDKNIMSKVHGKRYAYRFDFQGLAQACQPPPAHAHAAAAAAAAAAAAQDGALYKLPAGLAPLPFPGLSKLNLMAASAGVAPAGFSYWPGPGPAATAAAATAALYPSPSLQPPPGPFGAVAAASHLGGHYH
Procedure, shortened: (§1)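 Beads coated with glutathione captured GST-fused human transcription factors that had been expressed in yeast, and the factors were then given DNA barcodes and pooled with a tag-only sample. The pools were incubated with 200 nmole of a random double-stranded 16-mer DNA library in Tris/NaCl/DTT/glycerol buffer for 30 min at room temperature, washed, crosslinked with 0.1% formaldehyde and proximity-ligated with BsaI/T4 ligase at 37 °C for 1 h. PCR amplification and Illumina NextSeq500 sequencing came last. Binding signal is each hexamer's read frequency for a factor divided by its frequency for the tag-only sample.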

ETV5 = ETV5 (Homo sapiens, UniProt P41161 1-510); details: protein: recombinant; tags: N-terminal GST; dsDNA, one strand shown
Sequence of ETV5 (P41161 whole entry): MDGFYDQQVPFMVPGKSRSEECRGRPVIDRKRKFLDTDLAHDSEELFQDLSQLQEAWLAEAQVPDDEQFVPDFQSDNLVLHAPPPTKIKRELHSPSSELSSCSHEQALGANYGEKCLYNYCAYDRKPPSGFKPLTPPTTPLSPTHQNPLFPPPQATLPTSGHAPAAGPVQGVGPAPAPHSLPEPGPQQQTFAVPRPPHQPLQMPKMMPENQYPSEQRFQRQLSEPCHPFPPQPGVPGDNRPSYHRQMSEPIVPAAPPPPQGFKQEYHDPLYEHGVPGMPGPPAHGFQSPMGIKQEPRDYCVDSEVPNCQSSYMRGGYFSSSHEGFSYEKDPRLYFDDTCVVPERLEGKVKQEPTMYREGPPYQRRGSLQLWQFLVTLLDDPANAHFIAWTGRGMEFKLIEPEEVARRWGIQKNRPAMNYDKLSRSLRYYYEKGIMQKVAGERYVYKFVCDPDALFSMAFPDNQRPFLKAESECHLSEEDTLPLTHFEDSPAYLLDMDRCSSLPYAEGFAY
Procedure, shortened: as §1

HSF1 = HSF1 (Homo sapiens, UniProt Q00613 1-529); details: protein: recombinant; tags: N-terminal GST; chain copies: 3; dsDNA, one strand shown
Sequence of HSF1 (Q00613 whole entry): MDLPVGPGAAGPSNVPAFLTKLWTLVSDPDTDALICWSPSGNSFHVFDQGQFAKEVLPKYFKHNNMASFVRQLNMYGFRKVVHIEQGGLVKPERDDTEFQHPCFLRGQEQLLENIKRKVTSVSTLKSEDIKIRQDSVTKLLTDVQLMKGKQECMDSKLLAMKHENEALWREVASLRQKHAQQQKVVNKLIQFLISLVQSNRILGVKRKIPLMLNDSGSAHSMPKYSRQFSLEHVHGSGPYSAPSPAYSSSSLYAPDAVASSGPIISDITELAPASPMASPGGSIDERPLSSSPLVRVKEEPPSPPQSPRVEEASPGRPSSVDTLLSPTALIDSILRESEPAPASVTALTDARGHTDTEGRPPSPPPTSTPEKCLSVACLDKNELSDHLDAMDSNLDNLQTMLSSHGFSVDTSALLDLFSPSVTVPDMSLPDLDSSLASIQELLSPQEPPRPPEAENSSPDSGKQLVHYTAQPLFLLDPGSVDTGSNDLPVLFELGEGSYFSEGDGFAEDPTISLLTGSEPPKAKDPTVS
Procedure, shortened: as §1

SPIC = target: T2, SPIC (Homo sapiens, UniProt Q8N5J4 1-248); details: protein: recombinant; tags: N-terminal GST; dsDNA, one strand shown
T2 sequence: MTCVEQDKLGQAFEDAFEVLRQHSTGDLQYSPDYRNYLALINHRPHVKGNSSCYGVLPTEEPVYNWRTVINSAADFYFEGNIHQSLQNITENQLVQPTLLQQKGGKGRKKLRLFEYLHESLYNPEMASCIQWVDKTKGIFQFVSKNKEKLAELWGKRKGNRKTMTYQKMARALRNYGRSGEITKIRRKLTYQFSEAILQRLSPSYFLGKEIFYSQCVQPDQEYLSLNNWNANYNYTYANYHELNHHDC
Procedure, shortened: as §1

ELF4 = ELF4 (Homo sapiens, UniProt Q99607 1-663); details: protein: recombinant; tags: N-terminal GST; dsDNA, one strand shown
Sequence of ELF4 (Q99607 whole entry): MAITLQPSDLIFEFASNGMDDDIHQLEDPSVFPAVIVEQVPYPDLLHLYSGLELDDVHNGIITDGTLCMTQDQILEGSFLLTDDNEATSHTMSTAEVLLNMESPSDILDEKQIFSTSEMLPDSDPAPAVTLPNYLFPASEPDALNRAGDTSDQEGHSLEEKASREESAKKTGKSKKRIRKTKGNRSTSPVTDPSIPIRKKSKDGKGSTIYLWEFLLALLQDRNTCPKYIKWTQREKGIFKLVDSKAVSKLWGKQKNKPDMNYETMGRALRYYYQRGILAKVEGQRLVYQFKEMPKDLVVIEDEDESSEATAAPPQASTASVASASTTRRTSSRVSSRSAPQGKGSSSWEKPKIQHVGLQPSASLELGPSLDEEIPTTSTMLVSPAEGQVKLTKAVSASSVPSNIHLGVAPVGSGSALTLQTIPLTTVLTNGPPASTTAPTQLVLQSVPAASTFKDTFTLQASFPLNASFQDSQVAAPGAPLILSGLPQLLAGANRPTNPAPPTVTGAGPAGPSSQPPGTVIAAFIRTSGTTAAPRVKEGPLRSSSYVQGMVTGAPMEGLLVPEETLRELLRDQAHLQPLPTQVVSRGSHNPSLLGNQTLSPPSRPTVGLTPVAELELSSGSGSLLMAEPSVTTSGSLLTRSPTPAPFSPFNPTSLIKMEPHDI
Procedure, shortened: as §1

ELK4 = target: T3, ELK4 (Homo sapiens, UniProt P28324-2 1-405); details: protein: recombinant; tags: N-terminal GST; dsDNA, one strand shown
T3 sequence: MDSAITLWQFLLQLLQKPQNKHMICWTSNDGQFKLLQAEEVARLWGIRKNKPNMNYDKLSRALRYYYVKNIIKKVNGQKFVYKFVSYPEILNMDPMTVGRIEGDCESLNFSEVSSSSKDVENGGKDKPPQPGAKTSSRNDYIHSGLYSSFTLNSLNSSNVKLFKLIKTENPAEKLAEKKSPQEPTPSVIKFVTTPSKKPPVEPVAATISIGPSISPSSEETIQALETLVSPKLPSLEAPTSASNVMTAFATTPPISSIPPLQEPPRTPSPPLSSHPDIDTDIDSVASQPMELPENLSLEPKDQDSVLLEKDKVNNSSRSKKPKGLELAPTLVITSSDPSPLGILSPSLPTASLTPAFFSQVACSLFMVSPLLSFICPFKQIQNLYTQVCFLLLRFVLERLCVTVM
Procedure, shortened: as §1

ETV2 = target: T4, ETV2 (Homo sapiens, UniProt O00321 1-342); details: protein: recombinant; tags: N-terminal GST; dsDNA, one strand shown
T4 sequence: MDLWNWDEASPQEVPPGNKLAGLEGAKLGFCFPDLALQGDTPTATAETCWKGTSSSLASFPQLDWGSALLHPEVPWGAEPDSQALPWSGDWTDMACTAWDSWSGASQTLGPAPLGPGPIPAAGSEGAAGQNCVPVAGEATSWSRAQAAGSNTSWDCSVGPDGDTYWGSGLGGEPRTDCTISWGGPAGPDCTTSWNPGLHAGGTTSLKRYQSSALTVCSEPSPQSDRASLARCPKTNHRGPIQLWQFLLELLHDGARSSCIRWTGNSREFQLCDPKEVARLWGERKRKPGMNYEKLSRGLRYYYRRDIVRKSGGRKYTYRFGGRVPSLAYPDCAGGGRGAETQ
Procedure, shortened: as §1

ELF3 = target: T5, ELF3 (Homo sapiens, UniProt P78545 1-371); details: protein: recombinant; tags: N-terminal GST; dsDNA, one strand shown
T5 sequence: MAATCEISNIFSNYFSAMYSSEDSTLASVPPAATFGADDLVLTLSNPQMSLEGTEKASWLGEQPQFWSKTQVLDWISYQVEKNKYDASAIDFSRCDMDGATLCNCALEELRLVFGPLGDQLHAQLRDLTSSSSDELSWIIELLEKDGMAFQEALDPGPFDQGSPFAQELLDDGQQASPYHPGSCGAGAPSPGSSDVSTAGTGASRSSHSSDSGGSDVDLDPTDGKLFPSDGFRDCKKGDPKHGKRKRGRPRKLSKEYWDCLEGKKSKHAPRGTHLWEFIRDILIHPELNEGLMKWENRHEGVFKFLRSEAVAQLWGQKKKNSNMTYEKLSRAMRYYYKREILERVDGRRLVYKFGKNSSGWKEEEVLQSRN
Procedure, shortened: as §1

CRX = CRX (Homo sapiens, UniProt O43186 1-299); details: protein: recombinant; tags: N-terminal GST; dsDNA, one strand shown
Sequence of CRX (O43186 whole entry): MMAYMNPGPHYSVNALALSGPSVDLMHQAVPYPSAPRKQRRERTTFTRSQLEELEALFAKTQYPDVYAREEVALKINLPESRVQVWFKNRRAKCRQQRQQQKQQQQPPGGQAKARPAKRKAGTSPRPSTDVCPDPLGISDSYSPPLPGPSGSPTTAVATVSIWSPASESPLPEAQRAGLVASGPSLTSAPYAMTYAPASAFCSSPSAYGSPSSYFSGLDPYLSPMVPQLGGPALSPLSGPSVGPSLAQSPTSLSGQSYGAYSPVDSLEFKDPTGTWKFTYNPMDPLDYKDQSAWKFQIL
Procedure, shortened: as §1

ETV1 = ETV1 (Homo sapiens, UniProt P50549 1-477); details: protein: recombinant; tags: N-terminal GST; dsDNA, one strand shown
Sequence of ETV1 (P50549 whole entry): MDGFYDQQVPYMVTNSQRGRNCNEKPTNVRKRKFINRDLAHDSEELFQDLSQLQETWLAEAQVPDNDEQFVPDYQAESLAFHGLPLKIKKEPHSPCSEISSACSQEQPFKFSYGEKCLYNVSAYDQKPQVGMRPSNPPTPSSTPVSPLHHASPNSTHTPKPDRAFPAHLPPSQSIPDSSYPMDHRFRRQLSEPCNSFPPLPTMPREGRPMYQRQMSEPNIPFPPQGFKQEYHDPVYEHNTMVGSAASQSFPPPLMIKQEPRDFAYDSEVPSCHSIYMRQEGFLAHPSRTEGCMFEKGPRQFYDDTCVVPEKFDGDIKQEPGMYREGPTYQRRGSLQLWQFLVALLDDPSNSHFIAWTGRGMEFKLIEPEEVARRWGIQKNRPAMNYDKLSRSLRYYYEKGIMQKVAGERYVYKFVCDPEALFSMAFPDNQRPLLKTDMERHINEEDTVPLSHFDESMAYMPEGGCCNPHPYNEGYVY
Procedure, shortened: as §1

ERF = target: T6, ERF (Homo sapiens, UniProt P50548 1-548); details: protein: recombinant; tags: N-terminal GST; dsDNA, one strand shown
T6 sequence: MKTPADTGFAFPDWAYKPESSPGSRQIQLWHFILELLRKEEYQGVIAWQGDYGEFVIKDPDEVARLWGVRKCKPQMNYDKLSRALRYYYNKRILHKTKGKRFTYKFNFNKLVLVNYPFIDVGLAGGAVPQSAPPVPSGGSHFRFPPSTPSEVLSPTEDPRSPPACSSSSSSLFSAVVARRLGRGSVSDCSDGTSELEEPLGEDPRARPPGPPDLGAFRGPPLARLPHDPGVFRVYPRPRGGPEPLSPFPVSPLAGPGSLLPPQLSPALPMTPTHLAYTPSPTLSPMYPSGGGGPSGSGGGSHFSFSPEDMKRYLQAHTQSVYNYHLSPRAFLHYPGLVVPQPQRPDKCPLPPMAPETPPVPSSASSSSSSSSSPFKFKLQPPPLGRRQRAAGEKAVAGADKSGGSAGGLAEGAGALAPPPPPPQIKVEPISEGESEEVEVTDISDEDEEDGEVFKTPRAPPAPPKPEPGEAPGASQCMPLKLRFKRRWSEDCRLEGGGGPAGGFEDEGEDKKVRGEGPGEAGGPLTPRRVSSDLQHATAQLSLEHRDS
Procedure, shortened: as §1

ETV3L = target: T7, ETV3L (Homo sapiens, UniProt Q6ZN32 1-361); details: protein: recombinant; tags: N-terminal GST; dsDNA, one strand shown
T7 sequence: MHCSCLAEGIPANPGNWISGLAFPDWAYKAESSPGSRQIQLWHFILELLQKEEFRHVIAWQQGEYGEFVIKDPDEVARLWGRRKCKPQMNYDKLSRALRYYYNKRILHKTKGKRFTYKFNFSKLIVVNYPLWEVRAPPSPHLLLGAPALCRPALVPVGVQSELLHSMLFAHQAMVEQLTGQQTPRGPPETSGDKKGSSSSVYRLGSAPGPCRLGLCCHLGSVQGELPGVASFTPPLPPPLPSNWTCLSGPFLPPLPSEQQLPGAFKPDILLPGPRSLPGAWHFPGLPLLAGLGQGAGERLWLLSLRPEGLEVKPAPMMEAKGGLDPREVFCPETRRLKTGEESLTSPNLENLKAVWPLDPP
Procedure, shortened: as §1

ETS2 = target: T8, ETS2 (Homo sapiens, UniProt P15036 1-469); details: protein: recombinant; tags: N-terminal GST; dsDNA, one strand shown
T8 sequence: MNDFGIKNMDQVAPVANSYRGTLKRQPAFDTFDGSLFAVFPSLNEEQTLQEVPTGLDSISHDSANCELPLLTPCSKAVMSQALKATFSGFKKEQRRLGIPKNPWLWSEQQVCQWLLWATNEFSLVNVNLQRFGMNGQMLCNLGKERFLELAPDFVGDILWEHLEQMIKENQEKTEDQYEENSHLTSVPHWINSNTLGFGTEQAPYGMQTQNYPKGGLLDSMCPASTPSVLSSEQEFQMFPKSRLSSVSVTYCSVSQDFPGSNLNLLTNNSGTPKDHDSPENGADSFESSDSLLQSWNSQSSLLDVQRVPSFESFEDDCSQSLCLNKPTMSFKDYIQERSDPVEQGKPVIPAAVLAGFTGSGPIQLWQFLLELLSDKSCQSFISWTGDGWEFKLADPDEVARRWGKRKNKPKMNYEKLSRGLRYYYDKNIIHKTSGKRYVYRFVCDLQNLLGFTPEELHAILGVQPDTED
Procedure, shortened: as §1

SPDEF = target: T9, SPDEF (Homo sapiens, UniProt O95238 1-335); details: protein: recombinant; tags: N-terminal GST; dsDNA, one strand shown
T9 sequence: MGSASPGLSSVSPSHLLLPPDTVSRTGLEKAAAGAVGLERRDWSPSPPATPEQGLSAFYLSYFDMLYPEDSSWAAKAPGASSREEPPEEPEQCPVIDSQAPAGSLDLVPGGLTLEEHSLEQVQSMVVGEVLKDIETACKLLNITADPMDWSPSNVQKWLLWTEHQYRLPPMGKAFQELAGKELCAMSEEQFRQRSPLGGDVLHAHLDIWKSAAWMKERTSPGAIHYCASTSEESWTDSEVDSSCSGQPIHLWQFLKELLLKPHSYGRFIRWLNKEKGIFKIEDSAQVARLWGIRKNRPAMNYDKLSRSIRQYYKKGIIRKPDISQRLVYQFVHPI
Procedure, shortened: as §1

ETV7 = target: T10, ETV7 (Homo sapiens, UniProt Q9Y603 1-341); details: protein: recombinant; tags: N-terminal GST; dsDNA, one strand shown
T10 sequence: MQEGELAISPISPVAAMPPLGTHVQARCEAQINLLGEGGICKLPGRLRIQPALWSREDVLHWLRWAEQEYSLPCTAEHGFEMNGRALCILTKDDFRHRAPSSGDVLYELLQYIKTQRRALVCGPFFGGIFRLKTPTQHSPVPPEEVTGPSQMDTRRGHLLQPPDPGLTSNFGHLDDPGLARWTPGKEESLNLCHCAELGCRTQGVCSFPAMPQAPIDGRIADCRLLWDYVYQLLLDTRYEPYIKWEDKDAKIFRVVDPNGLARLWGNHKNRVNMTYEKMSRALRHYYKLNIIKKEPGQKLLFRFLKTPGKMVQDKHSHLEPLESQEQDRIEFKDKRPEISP
Procedure, shortened: as §1

ELF5 = target: T11, ELF5 (Homo sapiens, UniProt Q9UKW6-2 1-255); details: protein: recombinant; tags: N-terminal GST; dsDNA, one strand shown
T11 sequence: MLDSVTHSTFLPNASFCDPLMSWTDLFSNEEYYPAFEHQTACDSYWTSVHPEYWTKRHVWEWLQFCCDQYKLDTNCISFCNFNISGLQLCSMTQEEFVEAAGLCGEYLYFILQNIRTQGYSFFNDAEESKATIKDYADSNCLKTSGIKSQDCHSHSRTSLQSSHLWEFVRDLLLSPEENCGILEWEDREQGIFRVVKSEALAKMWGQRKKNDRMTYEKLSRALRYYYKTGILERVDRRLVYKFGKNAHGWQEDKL
Procedure, shortened: as §1

ETV3 = target: T12, ETV3 (Homo sapiens, UniProt P41162-2 1-143); details: protein: recombinant; tags: N-terminal GST; dsDNA, one strand shown
T12 sequence: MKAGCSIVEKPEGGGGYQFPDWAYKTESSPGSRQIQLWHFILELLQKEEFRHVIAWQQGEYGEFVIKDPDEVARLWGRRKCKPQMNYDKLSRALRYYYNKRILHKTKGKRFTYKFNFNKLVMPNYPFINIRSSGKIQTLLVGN
Procedure, shortened: as §1

ETV6 = ETV6 (Homo sapiens, UniProt P41212 1-452); details: protein: recombinant; tags: N-terminal GST; dsDNA, one strand shown
Sequence of ETV6 (P41212 whole entry): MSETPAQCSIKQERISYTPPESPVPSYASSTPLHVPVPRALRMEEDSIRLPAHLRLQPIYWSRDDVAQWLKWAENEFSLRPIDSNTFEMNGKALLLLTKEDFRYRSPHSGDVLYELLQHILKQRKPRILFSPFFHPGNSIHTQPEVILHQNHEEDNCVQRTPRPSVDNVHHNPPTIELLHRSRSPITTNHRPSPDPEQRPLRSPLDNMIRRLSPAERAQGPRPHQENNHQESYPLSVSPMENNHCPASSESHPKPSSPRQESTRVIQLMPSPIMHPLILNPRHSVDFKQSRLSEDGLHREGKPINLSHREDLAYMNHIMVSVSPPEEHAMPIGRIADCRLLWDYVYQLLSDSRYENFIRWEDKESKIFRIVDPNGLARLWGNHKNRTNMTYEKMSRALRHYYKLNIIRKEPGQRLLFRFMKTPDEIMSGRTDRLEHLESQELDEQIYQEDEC
Procedure, shortened: as §1

TCTATC
binding signal (FEV): 1.16 fold enrichment (6-mer frequency, TF over GST control)
binding signal (ETV5): 1.19 fold enrichment (6-mer frequency, TF over GST control)
binding signal (HSF1): 1.43 fold enrichment (6-mer frequency, TF over GST control)
binding signal (SPIC): 1.23 fold enrichment (6-mer frequency, TF over GST control)
binding signal (ELF4): 1.25 fold enrichment (6-mer frequency, TF over GST control)
binding signal (ELK4): 1.24 fold enrichment (6-mer frequency, TF over GST control)
binding signal (ETV2): 1.27 fold enrichment (6-mer frequency, TF over GST control)
binding signal (ELF3): 1.29 fold enrichment (6-mer frequency, TF over GST control)
binding signal (CRX): 1.32 fold enrichment (6-mer frequency, TF over GST control)
binding signal (ETV1): 1.16 fold enrichment (6-mer frequency, TF over GST control)
binding signal (ERF): 1.37 fold enrichment (6-mer frequency, TF over GST control)
binding signal (ETV3L): 1.27 fold enrichment (6-mer frequency, TF over GST control)
binding signal (ETS2): 1.16 fold enrichment (6-mer frequency, TF over GST control)
binding signal (SPDEF): 1.27 fold enrichment (6-mer frequency, TF over GST control)
binding signal (ETV7): 1.27 fold enrichment (6-mer frequency, TF over GST control)
binding signal (ELF5): 1.24 fold enrichment (6-mer frequency, TF over GST control)
binding signal (ETV3): 1.2 fold enrichment (6-mer frequency, TF over GST control)
binding signal (ETV6): 1.32 fold enrichment (6-mer frequency, TF over GST control)
